# Laboratory results: PubChem BioAssay (NCATS)
# Records with an inconclusive call do not appear. Activity calls are given as the source filed them. The call rests on the fitted dose curve; in most records, active means well fitted activation curve with a large enough effect; inconclusive means small, poorly fitted or top-dose-only effect; inactive means flat fitted curve, though single readings scatter. Numbered stars: 1 amine (or outer) side, 2 acyl side, 3 side chain; on linkers, the order of the positions; unused ones are H or OH. Bridge positions count the residues as written; N and C are the ends. Square brackets hold non-standard residues; d marks the D form. Peptide text beside a SMILES is read from it. * marks the point of attachment. ξ: configuration not given here. Phe(3R-OH) = O=C([C@@H](N[*:1])[C@H](O[*:3])c1ccccc1)[*:2]; NMeTrp(4-OMe) = CN[C@@H](Cc1c[nH]c2cccc(OC)c12)C(=O)O; X4 = O=C(C1CC2(c3ccc(O)cc3)c3ccccc3NC2N1[*:1])[*:2]; ξThr(3R)(O-yl) = C[C@@H](O[*:3])C(N[*:1])C(=O)[*:2]; NMeThr(3ξ) = CN[C@H](C(=O)O)C(C)O; ξW = NC(Cc1c[nH]c2ccccc12)C(=O)O; NMeL = CN[C@@H](CC(C)C)C(=O)O; NMeV = CN[C@H](C(=O)O)C(C)C; ξIle = CC[C@H](C)C(N)C(=O)O; ξY = NC(Cc1ccc(O)cc1)C(=O)O; Octanoyl = CCCCCCCC(=O)*; ξV = CC(C)C(N)C(=O)O
# Assay: HEK293 12hr Apoptosis Induction qHTS against the NCATS CANVASS Library (AID 1347361); on caspase activation: 0% is about no effect
# Conditions: HEK293 caspase-3/7 Caspase-Glo luminescence; series mostly up to 46.1 µM; caspase activation: at the top concentration
# Source text: Natural products and their derivatives continue to be wellsprings of nascent therapeutic potential. However, many laboratories have limited resources for biological evaluation, leaving their previously isolated or synthesized compounds largely or completely untested. To address this issue, the Canvass library of natural products was assembled (https://tripod.nih.gov/canvass), in collaboration with academic and industry researchers, for quantitative high-throughput screening (qHTS) across a diverse set of cell-based and biochemical assays. The pure (>85% purity by liquid chromatography/mass spectrometry [LC/MS]) Canvass library of 346 natural products were submitted by 45 academic laboratories and companies around the world. We collected pure natural products to circumvent deconvolution and structure elucidation due to time and resource limitations. The library was formatted into 1536-well plates and evaluated in 50 qHTS (in an 11-pnt concentration series) bioassays with broad scope of disease-relevant mechanisms. The resulting data set from 50 different assays was then systematically analyzed to identify overall trends and specific natural products with interesting biological activities. Reported herein are the results of each individual qHTS and their corresponding assay protocol. The Caspase-Glo (R) (Promega) is a homogeneous, luminescent assay that measures caspase activity. The detection substrate contains tetrapeptide sequence DEVD in an "add-mix-measure" format. The reagent generates a luminescent signal produced by a thermostable luciferase. The luminescence is proportional to the amount of caspase activity in the assay reaction. National Center for Advancing Translational Sciences (NCATS), Rockville, MD National Institute of Health (NIH), Bethesda, Maryland
# Cancer Cell Apoptosis Assay 1. In a 1536 well, white solid bottom tissue culture plates (Corning 7494), HEK293 cancer cells in DMEM + 10% FBS + 1% P/S media were dispensed in each well at a final concentration of 500 cells / well (5uL volume) using the Multidrop Combi (Thermo Fisher Scientific) dispenser. 2. Compounds were pin transferred (~23nL volume) via Wako Pin-tool (Wako Automation, Richmond VA) equipped with a 1536 pin head. The assay plates were treated with compounds in a concentration series with a final concentration range of […] to 103uM. 3. Doxorubicin was used as a control in a 16pnt titration (1mM; 1:2 dilution; 16-points; n = 2; column 3, rows 1 - 32) and was pin transferred via Wako Pin-tool equipped with a 1536 pin head. The final concentration range of doxorubicin is 0.1nM - 4uM. 4. The assay plates were incubated for 12 hours at 37 degrees C/5% CO2/95% Rh. 5. 3uL Caspase-Glo 3/7 (R) (Promega) detection reagent was then added to the assay plates (columns 2 - 48, rows 1 - 32) and incubated at room temperature, covered from light, for 15 min. 6. Luminescence signal was acquired via the ViewLux plate reader (PerkinElmer) using a clear filter, 20 second exposure, and 2x binning settings.
# Potency means the concentration at half of the fitted maximal effect.
SMILES,caspase activation,Potency
CCCCCCCCC[C@@H]1C[C@@H]2CC[C@H]3[C@@H](C(=O)OCCCCN=C(N)N)[C@@H](C)N=C(N1)N23,-2.12% [at 27.5 µM] (inactive),–
CC1(C)[C@H](Br)CC[C@]23C[C@]4(C)C(=O)CC12C[C@H]34,-1.31% (inactive),–
C=C[C@]1(C)CC[C@@H]([C@H](C)C(=O)/C=C/C(C)C)O1,-0.358% (inactive),–
C[C@@H]1O[C@@H](O[C@@H]2[C@@H](O)[C@H](O[C@@H]3[C@@H](O)[C@@H](O)C(O[C@H]4[C@H](OC(=O)[C@]56CCC(C)(C)C[C@H]5C5=CCC7[C@@]8(C)C[C@H](O)[C@H](O[C@@H]9C[C@H](CO)[C@@H](O)[C@H](O)[C@H]9O)[C@@](C)(CO)C8[C@H](O)C[C@@]7(C)[C@]5(C)CC6)OC[C@H](O)[C@@H]4O)O[C@H]3C)OC[C@H]2O)[C@H](O)[C@H](O)[C@H]1O (stereo not given in full),4.59% [at 27.5 µM] (inactive),–
C=CC(C)(C)C(=O)[C@@H](C)[C@@H]1CC[C@](C)(C=C)O1,-0.924% (inactive),–
C[C@]12CC[C@]3(C1)[C@H](CC2=O)CC(OC(=O)c1ccccc1)[C@H]1[C@@](CO)(C(=O)O)CCC[C@@]13C (stereo not given in full),4.36% (inactive),–
CC1(C)C=Cc2c(ccc3c2OC[C@@H](c2ccc(O)cc2O)C3)O1,0.682% (inactive),–
CC[C@H](C)[C@H](NC(=O)C(Cc1ccc(O)cc1)NC(=O)C(Cc1c[nH]c2ccccc12)NC(=O)[C@H](C)N)C(=O)N1C(C(=O)NC(Cc2ccc(O)cc2)C(=O)O)CC2(c3ccc(O)cc3)c3ccccc3NC12 (stereo not given in full) (H-A[ξW][ξY]I[X4][ξY]-OH),2.22% (inactive),–
CC(=O)[C@@H]1[C@@H](O)C[C@H]2[C@]3(C)CC[C@H]4C(C)(C)CCC[C@]4(CO)[C@H]3C[C@H]3OC(=O)[C@@H]1[C@@]32C,0.95% (inactive),–
CN1CC[C@]2(c3cccc4c3N[C@@H]3N(C)CC[C@]43[C@@]34CCN(C)[C@@H]3Nc3ccccc34)c3ccccc3N[C@H]12,17.5% (inactive),–
CC1(C)CCC[C@]2(C)[C@@H]1CC[C@@]13C[C@@H](CC[C@H]12)C(C)(O)C3 (stereo not given in full),0.87% (inactive),–
C=C(NC(=O)c1csc(-c2nc3c(cc2O)-c2nc(cs2)C(=O)NC(C(C)O)C(=O)N/C(=C(\C)O)c2nc(cs2)C(=O)NC2c4nc(cs4)C(=O)NC(COC(=O)c4c5c6c(cccc6n4O)COC(=O)[C@@H](OC4C[C@](C)(O)[C@H](N(C)C)[C@H](C)O4)C2OC5)c2nc-3cs2)n1)C(N)=O (stereo not given in full),-1.36% (inactive),–
CC(=O)NC[C@@H]1O[C@H](CC/C=C(C)/C(C)=C/C=O)[C@H](C)C[C@H]1O,1.86% (inactive),–
C=C1C[C@@]23C=CC(=O)[C@@](C)(CCC(=O)Nc4c(O)ccc(C(=O)O)c4O)C2C[C@@H]1C(O)C3 (stereo not given in full),1.08% (inactive),–
O=C(O)CC1OCc2c(O)cccc21 (stereo not given),-3.1% (inactive),–
CCCCCCCCCCCCCCCC(=O)OC/C=C(\C)CCCC(C)CC(C)C(C)C (stereo not given),2.24% (inactive),–
CC(C)=CCC/C(C)=C/Cc1c(O)c(CC=C(C)C)c(O)c2c(=O)c3cc(O)ccc3oc12,4.94% (inactive),–
CC(=O)O[C@H]1CC[C@@]2(C)C(CC[C@]3(C)C2CC=C2C4CC(C)(C)CC[C@]4(C)CC[C@]23C)C1(C)C (stereo not given in full),2.99% (inactive),–
O=Cc1ccc2n1C[C@@]1(OC2)O[C@H](CO)[C@@H](O)[C@@H]1O,-3.51% (inactive),–
CCCCCCCC(=O)N[C@@H](CC(C)C)C(=O)N[C@H](C=O)CCC(=O)O (Octanoyl-Leu-Glu-aldehyde),-2.69% (inactive),–

SMILES,caspase activation,Potency
C[C@@]12CCC[C@@](C)(C(=O)O)[C@H]1CC[C@]13C[C@H]4C[C@H](O[C@@]4(C)C1)[C@H]32,-0.825% (inactive),–
Oc1ccc(/C=C2/c3cc(O)cc(O)c3C(c3ccc(O)cc3)[C@H]2c2cc(O)cc(O)c2)cc1 (stereo not given in full),-0.333% (inactive),–
CC1(C)CC[C@]2(C(=O)O)CC[C@]3(C)C(=CC[C@@H]4[C@@]5(C)C[C@@H](O)[C@H](O)C(C)(C)[C@@H]5CC[C@]43C)[C@@H]2C1,4.18% (inactive),–
COc1ccc([C@@H]2c3cc(OC)c(OC)cc3C(=O)[C@H](C)C2C)cc1OC (stereo not given in full),2.92% [at 9.19 µM] (inactive),–
CO[C@@H]1C[C@@H](C[C@H]2CC[C@H](C)[C@H]([C@@H](C)C(=O)O)O2)O[C@]2(O[C@](C)([C@H]3CC[C@@](C)([C@@H]4O[C@@H]([C@H]5O[C@](C)(O)[C@H](C)C[C@@H]5C)C[C@@H]4C)O3)C[C@H]2C)[C@@H]1C,0.0992% (inactive),–
C=C1C(=O)C[C@H]2C[C@@H]1[C@]2(C)CCC=C(C)C,7.37% (inactive),–
CCCCCC[C@H](CCCCC[C@@H](O)C(N)=O)OC(=O)[C@@H]1CC=CN1C(=O)c1ccccc1O,1.64% (inactive),–
C=C1/C=C\C(CCC)=C\c2csc(n2)C(C)NC(=O)C[C@@]2(CC(=O)O)CCC(=C)[C@H](C1)S2 (stereo not given in full),-0.102% (inactive),–
C1=C2CCCN[C@@H]2[C@@H]2CCN3CCCC[C@@H]3[C@H](C1)C2,2.1% (inactive),–
CN1CC[C@]2(c3cccc4c3N[C@@H]3N(C)CC[C@]43[C@@]34CCN(C)[C@@H]3Nc3c([C@]56CCN(C)[C@H]5Nc5ccccc56)cccc34)c3ccccc3N[C@H]12,4.2% (inactive),–
CO[C@@H]1[C@H](O)[C@@H](C)O[C@@H](OC[C@H]2/C=C/C=C/C(=O)C(C)C[C@H](C)C(O[C@@H]3O[C@H](C)CC4(OC(=O)O[C@@H]4C)C3O)[C@@H](C)/C=C/C(=O)OC2C)[C@@H]1OC (stereo not given in full),3.66% (inactive),–
C=C(C)CC[C@H](Cc1c(O)cc(O)c2c1O[C@H](c1ccc(O)cc1O)CC2=O)C(=C)C,2.14% (inactive),–
C=C1C(=O)O[C@H]2[C@H]1CC/C(CO)=C\CC[C@@]1(C)O[C@@H]21,–,23.5 µM (active)
COc1ccc([C@@H]2c3cc(OC)c(OC)cc3C(=O)C(C)C2C)cc1OC (stereo not given in full),1.52% (inactive),–
CC[C@H](C)C(NC(=O)[C@@H](NC)C(C)C)C(=O)NC1C(=O)N(C)[C@@H](C(C)O)C(=O)N[C@@H](C(C)C)C(=O)N(C)[C@@H](CC(C)C)C(=O)NC(C(C)C)C(=O)N(C)[C@@H](C(C)C)C(=O)N(C)[C@@H](Cc2c[nH]c3cccc(OC)c23)C(=O)N[C@@H](C(C)C)C(=O)N[C@@H]([C@H](O)c2ccccc2)C(=O)N[C@@H](C(C)C)C(=O)O[C@@H]1C (stereo partly drawn) (H-[NMeV][ξIle][ξThr(3R)(O-yl)][NMeThr(3ξ)]V[NMeL][ξV][NMeV][NMeTrp(4-OMe)]V[Phe(3R-OH)]V; ester 3-C),2.88% (inactive),–
C/C(=C\[C@H](C)C(=O)CCCC1CC(=O)NC(=O)C1)[C@@H]1OC(=O)/C=C/CC/C=C/C[C@@H](O)[C@@H]1C,-3.72% (inactive),–
COc1ccc2cc(NC(=O)C3=NO[C@H]4[C@H](O)C=C[C@@H](Cl)[C@@]4(O)C3)c(=O)oc2c1OC,-1.03% (inactive),–
O=C1CC(c2cc(O)cc(O)c2)Oc2cc(O)ccc21 (stereo not given),-4.85% (inactive),–
COc1ccc2oc3c(OC)c(OC)c(OC)c(OC)c3c(=O)c2c1,10.6% [at 9.19 µM] (inactive),–
Oc1ccc([C@H]2Oc3ccc(/C=C/c4cc(O)cc(O)c4)cc3C2c2cc(O)cc(O)c2)cc1 (stereo not given in full),1.94% (inactive),–
